Key:
Assay in all cases: DAPPL (digital affinity profiling via proximity ligation, sequencing); 10 mM Tris-HCl pH 7.5, 50 mM NaCl, 1 mM DTT, 4% glycerol, room temperature, 30 min; GST-TFs on glutathione beads, 16-mer random dsDNA library, 0.1% formaldehyde crosslink after washing; high values mean tight binding
Conditions in all cases: protein: recombinant; tags: N-terminal GST; dsDNA, one strand shown
FLI1 = biological target: T1, FLI1 (Homo sapiens, UniProt Q01543 1-452)
T1 sequence: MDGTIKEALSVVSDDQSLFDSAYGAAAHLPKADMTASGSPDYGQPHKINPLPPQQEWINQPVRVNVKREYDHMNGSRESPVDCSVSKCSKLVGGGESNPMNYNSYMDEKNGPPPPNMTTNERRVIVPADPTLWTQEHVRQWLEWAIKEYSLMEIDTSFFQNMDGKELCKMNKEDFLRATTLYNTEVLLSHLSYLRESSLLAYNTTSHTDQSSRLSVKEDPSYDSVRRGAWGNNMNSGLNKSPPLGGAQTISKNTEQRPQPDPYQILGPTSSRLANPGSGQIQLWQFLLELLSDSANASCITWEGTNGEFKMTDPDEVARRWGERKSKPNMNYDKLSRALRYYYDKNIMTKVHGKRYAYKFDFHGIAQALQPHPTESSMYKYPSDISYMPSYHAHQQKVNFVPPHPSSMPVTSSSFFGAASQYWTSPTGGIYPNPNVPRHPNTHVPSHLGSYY
Method in brief: (§1)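 Binding signal is defined as a hexamer's read frequency for one factor over its frequency for the tag-only sample. To obtain reads, GST-fused human transcription factors were expressed in yeast, captured on glutathione beads, barcoded with DNA and pooled with that sample. Pools met 200 nmole of a 16-mer random double-stranded DNA library in Tris/NaCl/DTT/glycerol buffer for 30 min at room temperature before washing, 0.1% formaldehyde crosslinking, proximity ligation (BsaI/T4 ligase, 1 h, 37 °C), PCR and Illumina NextSeq500 sequencing.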

ELK1 = biological target: T2, ELK1 (Homo sapiens, UniProt P19419 1-428)
T2 sequence: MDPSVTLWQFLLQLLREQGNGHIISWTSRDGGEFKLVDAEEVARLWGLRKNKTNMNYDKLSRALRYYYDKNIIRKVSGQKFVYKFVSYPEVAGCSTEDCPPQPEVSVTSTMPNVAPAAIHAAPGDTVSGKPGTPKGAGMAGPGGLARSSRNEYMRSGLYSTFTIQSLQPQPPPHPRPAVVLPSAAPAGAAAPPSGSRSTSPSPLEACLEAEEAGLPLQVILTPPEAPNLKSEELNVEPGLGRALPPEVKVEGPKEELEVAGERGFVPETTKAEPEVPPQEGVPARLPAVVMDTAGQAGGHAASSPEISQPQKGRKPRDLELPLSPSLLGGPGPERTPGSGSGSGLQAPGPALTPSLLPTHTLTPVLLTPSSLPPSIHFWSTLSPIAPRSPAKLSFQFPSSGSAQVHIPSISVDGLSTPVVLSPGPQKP
Method in brief: as §1

GABPA = biological target: T3, GABPA (Homo sapiens, UniProt Q06546 1-454)
T3 sequence: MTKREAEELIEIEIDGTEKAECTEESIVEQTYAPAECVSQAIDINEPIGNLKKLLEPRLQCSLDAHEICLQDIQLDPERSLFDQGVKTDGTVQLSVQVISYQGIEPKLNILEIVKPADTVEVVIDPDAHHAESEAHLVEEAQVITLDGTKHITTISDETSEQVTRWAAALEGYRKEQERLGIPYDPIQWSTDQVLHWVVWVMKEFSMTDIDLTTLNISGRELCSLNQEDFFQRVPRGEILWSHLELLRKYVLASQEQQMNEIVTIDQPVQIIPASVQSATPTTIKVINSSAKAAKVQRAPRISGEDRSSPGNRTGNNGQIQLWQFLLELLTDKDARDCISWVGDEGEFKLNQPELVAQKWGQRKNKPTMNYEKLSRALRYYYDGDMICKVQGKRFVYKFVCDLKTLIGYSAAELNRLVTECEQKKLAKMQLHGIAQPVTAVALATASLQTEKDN
Method in brief: as §1

ERG = biological target: T4, ERG (Homo sapiens, UniProt P11308 1-479)
T4 sequence: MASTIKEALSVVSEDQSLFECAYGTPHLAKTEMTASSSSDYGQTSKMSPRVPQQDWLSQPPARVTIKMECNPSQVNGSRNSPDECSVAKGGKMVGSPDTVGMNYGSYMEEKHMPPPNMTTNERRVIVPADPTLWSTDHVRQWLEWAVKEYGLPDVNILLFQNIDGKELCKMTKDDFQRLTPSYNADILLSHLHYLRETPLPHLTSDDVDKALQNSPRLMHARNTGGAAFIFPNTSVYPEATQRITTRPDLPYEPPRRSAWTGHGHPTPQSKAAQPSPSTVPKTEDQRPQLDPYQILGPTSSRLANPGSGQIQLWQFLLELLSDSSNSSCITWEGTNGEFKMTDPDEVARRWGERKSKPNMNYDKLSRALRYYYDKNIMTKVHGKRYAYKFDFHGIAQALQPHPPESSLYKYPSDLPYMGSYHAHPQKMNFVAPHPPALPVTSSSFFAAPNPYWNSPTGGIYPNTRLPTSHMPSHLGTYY
Method in brief: as §1

ELF1 = ELF1 (Homo sapiens, UniProt P32519 1-619)
ELF1, sequence (P32519 whole entry): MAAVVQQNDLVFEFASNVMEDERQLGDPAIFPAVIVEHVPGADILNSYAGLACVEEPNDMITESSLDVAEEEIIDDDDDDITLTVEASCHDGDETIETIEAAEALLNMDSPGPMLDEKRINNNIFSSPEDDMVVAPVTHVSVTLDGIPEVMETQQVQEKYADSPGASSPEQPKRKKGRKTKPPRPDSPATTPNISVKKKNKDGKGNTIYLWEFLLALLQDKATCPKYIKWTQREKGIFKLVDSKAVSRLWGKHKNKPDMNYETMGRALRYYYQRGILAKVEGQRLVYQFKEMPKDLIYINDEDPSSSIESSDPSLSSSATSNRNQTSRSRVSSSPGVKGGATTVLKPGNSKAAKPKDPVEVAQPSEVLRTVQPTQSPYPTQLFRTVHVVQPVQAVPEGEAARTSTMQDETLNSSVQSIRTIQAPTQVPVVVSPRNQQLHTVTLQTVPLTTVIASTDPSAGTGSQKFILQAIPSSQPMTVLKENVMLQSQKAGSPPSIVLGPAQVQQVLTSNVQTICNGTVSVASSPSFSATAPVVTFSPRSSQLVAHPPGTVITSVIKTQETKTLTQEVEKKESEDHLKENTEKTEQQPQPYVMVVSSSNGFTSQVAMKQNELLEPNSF
Method in brief: as §1

EHF = biological target: T5, EHF (Homo sapiens, UniProt Q9NZC4 1-300)
T5 sequence: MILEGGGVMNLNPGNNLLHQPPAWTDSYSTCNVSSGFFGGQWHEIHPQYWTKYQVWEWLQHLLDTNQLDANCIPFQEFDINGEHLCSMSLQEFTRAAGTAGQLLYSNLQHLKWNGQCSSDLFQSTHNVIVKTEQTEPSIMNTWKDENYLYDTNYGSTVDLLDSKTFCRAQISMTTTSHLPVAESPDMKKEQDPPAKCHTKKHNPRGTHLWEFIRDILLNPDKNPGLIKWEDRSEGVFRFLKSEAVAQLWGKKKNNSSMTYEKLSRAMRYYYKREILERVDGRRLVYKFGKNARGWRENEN
Method in brief: as §1

SPI1 = SPI1 (Homo sapiens, UniProt P17947 1-270)
Method in brief: as §1

SPIB = SPIB (Homo sapiens, UniProt Q01892 1-262)
SPIB, sequence (Q01892 whole entry): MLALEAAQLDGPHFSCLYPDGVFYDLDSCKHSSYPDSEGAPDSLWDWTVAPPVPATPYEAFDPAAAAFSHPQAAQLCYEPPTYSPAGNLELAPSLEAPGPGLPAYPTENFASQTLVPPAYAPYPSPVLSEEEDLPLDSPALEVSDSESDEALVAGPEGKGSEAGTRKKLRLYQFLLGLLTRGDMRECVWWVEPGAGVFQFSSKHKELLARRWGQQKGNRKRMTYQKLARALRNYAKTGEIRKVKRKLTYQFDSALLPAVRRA
Method in brief: as §1

ELK3 = biological target: T6, ELK3 (Homo sapiens, UniProt P41970 1-407)
T6 sequence: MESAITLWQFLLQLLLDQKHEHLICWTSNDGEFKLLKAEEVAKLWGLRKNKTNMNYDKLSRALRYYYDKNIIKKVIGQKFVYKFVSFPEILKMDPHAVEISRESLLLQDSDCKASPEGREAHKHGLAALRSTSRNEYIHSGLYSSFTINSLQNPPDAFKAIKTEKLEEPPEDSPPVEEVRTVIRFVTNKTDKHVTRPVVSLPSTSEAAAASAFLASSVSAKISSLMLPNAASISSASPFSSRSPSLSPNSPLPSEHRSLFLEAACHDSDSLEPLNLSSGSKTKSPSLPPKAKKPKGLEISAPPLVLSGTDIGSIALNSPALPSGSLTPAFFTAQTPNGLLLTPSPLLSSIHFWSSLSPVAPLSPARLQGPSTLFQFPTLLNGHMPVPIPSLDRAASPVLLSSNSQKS
Method in brief: as §1

CGATAA
binding signal (FLI1): 1.12 fold enrichment (6-mer frequency, TF over GST control)
binding signal (ELK1): 1.02 fold enrichment (6-mer frequency, TF over GST control)
binding signal (GABPA): 1.06 fold enrichment (6-mer frequency, TF over GST control)
binding signal (ERG): 1.09 fold enrichment (6-mer frequency, TF over GST control)
binding signal (ELF1): 1.08 fold enrichment (6-mer frequency, TF over GST control)
binding signal (EHF): 1.03 fold enrichment (6-mer frequency, TF over GST control)
binding signal (SPI1): 1.08 fold enrichment (6-mer frequency, TF over GST control)
binding signal (SPIB): 1.19 fold enrichment (6-mer frequency, TF over GST control)
binding signal (ELK3): 1.2 fold enrichment (6-mer frequency, TF over GST control)

CACTGC
binding signal (FLI1): 1.45 fold enrichment (6-mer frequency, TF over GST control)
binding signal (ELK1): 1.46 fold enrichment (6-mer frequency, TF over GST control)
binding signal (GABPA): 1.32 fold enrichment (6-mer frequency, TF over GST control)
binding signal (ERG): 1.41 fold enrichment (6-mer frequency, TF over GST control)
binding signal (ELF1): 1.44 fold enrichment (6-mer frequency, TF over GST control)
binding signal (EHF): 1.58 fold enrichment (6-mer frequency, TF over GST control)
binding signal (SPI1): 1.38 fold enrichment (6-mer frequency, TF over GST control)
binding signal (SPIB): 1.44 fold enrichment (6-mer frequency, TF over GST control)
binding signal (ELK3): 1.51 fold enrichment (6-mer frequency, TF over GST control)

ACCAAC
binding signal (FLI1): 1.19 fold enrichment (6-mer frequency, TF over GST control)
binding signal (ELK1): 1.36 fold enrichment (6-mer frequency, TF over GST control)
binding signal (GABPA): 1.23 fold enrichment (6-mer frequency, TF over GST control)
binding signal (ERG): 1.15 fold enrichment (6-mer frequency, TF over GST control)
binding signal (ELF1): 1.24 fold enrichment (6-mer frequency, TF over GST control)
binding signal (EHF): 1.18 fold enrichment (6-mer frequency, TF over GST control)
binding signal (SPI1): 1.19 fold enrichment (6-mer frequency, TF over GST control)
binding signal (SPIB): 1.12 fold enrichment (6-mer frequency, TF over GST control)
binding signal (ELK3): 1.18 fold enrichment (6-mer frequency, TF over GST control)

CCACAA
binding signal (FLI1): 1.2 fold enrichment (6-mer frequency, TF over GST control)
binding signal (ELK1): 1.14 fold enrichment (6-mer frequency, TF over GST control)
binding signal (GABPA): 1.25 fold enrichment (6-mer frequency, TF over GST control)
binding signal (ERG): 1.09 fold enrichment (6-mer frequency, TF over GST control)
binding signal (ELF1): 1.21 fold enrichment (6-mer frequency, TF over GST control)
binding signal (EHF): 1.08 fold enrichment (6-mer frequency, TF over GST control)
binding signal (SPI1): 1.22 fold enrichment (6-mer frequency, TF over GST control)
binding signal (SPIB): 1.07 fold enrichment (6-mer frequency, TF over GST control)
binding signal (ELK3): 1.34 fold enrichment (6-mer frequency, TF over GST control)

AACCGG
binding signal (FLI1): 1.43 fold enrichment (6-mer frequency, TF over GST control)
binding signal (ELK1): 1.58 fold enrichment (6-mer frequency, TF over GST control)
binding signal (GABPA): 1.33 fold enrichment (6-mer frequency, TF over GST control)
binding signal (ERG): 1.73 fold enrichment (6-mer frequency, TF over GST control)
binding signal (ELF1): 1.46 fold enrichment (6-mer frequency, TF over GST control)
binding signal (EHF): 1.5 fold enrichment (6-mer frequency, TF over GST control)
binding signal (SPI1): 1.7 fold enrichment (6-mer frequency, TF over GST control)
binding signal (SPIB): 1.64 fold enrichment (6-mer frequency, TF over GST control)
binding signal (ELK3): 1.54 fold enrichment (6-mer frequency, TF over GST control)

AATTCA
binding signal (FLI1): 1.29 fold enrichment (6-mer frequency, TF over GST control)
binding signal (ELK1): 1.23 fold enrichment (6-mer frequency, TF over GST control)
binding signal (GABPA): 1.35 fold enrichment (6-mer frequency, TF over GST control)
binding signal (ERG): 1.33 fold enrichment (6-mer frequency, TF over GST control)
binding signal (ELF1): 1.31 fold enrichment (6-mer frequency, TF over GST control)
binding signal (EHF): 1.27 fold enrichment (6-mer frequency, TF over GST control)
binding signal (SPI1): 1.29 fold enrichment (6-mer frequency, TF over GST control)
binding signal (SPIB): 1.33 fold enrichment (6-mer frequency, TF over GST control)
binding signal (ELK3): 1.47 fold enrichment (6-mer frequency, TF over GST control)

ACTGCG
binding signal (FLI1): 1.24 fold enrichment (6-mer frequency, TF over GST control)
binding signal (ELK1): 1.32 fold enrichment (6-mer frequency, TF over GST control)
binding signal (GABPA): 1.26 fold enrichment (6-mer frequency, TF over GST control)
binding signal (ERG): 1.26 fold enrichment (6-mer frequency, TF over GST control)
binding signal (ELF1): 1.35 fold enrichment (6-mer frequency, TF over GST control)
binding signal (EHF): 1.37 fold enrichment (6-mer frequency, TF over GST control)
binding signal (SPI1): 1.33 fold enrichment (6-mer frequency, TF over GST control)
binding signal (SPIB): 1.3 fold enrichment (6-mer frequency, TF over GST control)
binding signal (ELK3): 1.25 fold enrichment (6-mer frequency, TF over GST control)
